Test results from PubChem BioAssay (NCATS).
Inconclusive results are not listed. Where a call stands in place of a potency, no number is given. The source made the active and inactive calls. Calls come from the whole dose curve; as a rule, active = well fitted inhibition curve with a large enough effect; inconclusive = small, poorly fitted or top-dose-only effect; inactive = flat fitted curve, though single readings scatter.

Each molecule was assayed on CRL-7250 (assay: qHTS assay to identify novel small-molecules to repurpose for Merkel cell carcinoma treatment (AID 1296009; note: nearly all actives have a fitted effect of over 60% in size)). Settings: MCC and control cell lines, CellTiter-Glo viability, 72 h; series mostly up to 92 µM.
Outline: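 Cell viability measured by CellTiter-Glo following 72 hr compound treatment at 37 degree celsius, with NPC and MIPE libraries tested in 8- and 11-point concentration series.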

SMILES | Potency
N[C@@]1(C(=O)O)CC[C@H]2[C@H](C(=O)O)[C@H]21 | inactive
Cc1cc(Nc2nc(NC(C)c3ncc(F)cn3)ncc2Cl)n[nH]1 (centres undefined) | inactive
CCC/C=C/C=C/C1CC(O)C(O)C(=O)C1CO (centres undefined) | inactive
C=C(COC(=O)CC(C)C)C1Cc2cc(C(C)=O)ccc2O1 (centres undefined) | inactive
C=C1CC/C=C(/CO)C(=O)C[C@@H]2[C@@H]1CC2(C)C | inactive
C[C@@H](CC[C@@H]1[C@@]2(C)CCCC(C)(C)C2CC[C@@]1(C)O)CC(=O)O (some centres undefined) | inactive
COc1c(CCC(=O)O)cccc1O[C@@H]1O[C@H](CO)[C@@H](O)[C@H](O)[C@H]1O | inactive
CC1(C)CC[C@]2(C(=O)O)CC[C@]3(C)C(=CCC4[C@@]5(C)C[C@@H](O)[C@H](O)[C@](C)(CO)C5CC[C@]43C)[C@@H]2[C@@H]1O (some centres undefined) | inactive
CC1CCC2(C(=O)OC3OC(CO)C(O)C(O)C3O)CCC3(C)C(=CCC4C5(C)CCC(O)C(C)(CO)C5CCC43C)C2C1(C)O (centres undefined) | inactive
